Each structure is given as a SMILES string. Where “and” joins values, the source holds several entries; their conditions need not be identical. Equal values may be shown once. Records with an inconclusive call do not appear. Some structures have more than one record in an assay (separate samples or runs), and their calls can disagree. Calls of active or inactive are those of the source. Unless noted, the call rests on the fitted dose curve; in most records, active means well fitted curve in the direction sought with a large enough effect in the repeat runs; inconclusive means weak or mixed curves; inactive means no such curve, though single readings can be large; an effect the other way counts as inactive or inconclusive.

The nature of assay [1]: qHTS assay to test for compound auto fluorescence at 535 nm (green) in HEK293 cells (AID 720680).
A short description of assay [2]: qHTS assay to test for compound auto fluorescence at 535 nm (green) in HEK293 cell free culture (AID 720682). A digest of the protocol: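 Steps: dispense DMEM/10% FBS into empty wells; pin in compound or DMSO; measure fluorescence at 485/535 nm. Values are fluorescein equivalents.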
For orientation: Quantitative high-throughput screening tests each substance at several concentrations.

Assay [3] is described as follows: qHTS assay to test for compound auto fluorescence at 590 nm (red) in HEK293 cell free culture (AID 720683). A digest of the protocol:
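Tox21 10K library compounds were pinned into cell-free DMEM with 10% FBS and fluorescence was read at excitation 540 nm. Activity is expressed as Rose Bengal sodium equivalency.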

Assay [4] can be described thus: qHTS assay to test for compound auto fluorescence at 590 nm (red) in HepG2 cell free culture (AID 720684). A digest of the protocol: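 Ex 540 / Em 590 nm read of compound in cell-free MEM (10% FBS). Rose Bengal sodium reference.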
A short description of assay [5]: qHTS assay to test for compound auto fluorescence at 460 nm (blue) in HepG2 cell free culture (AID 720685). A digest of the protocol:
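Cell-free plates of MEM plus 10% FBS received 23 nL compound or DMSO vehicle; blue-channel (405/460 nm) intensity scored against triamterene as reference fluorophore.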

A short description of assay [6]: qHTS assay to test for compound auto fluorescence at 535 nm (green) in HepG2 cell free culture (AID 720686).
Assay [7] in a line: qHTS assay to test for compound auto fluorescence at 460 nm (blue) in HepG2 cells (AID 720687). A digest of the protocol:
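Cells (2,000/well in MEM with 10% FBS) attached overnight at 37 C, then were exposed to compound or DMSO for 1 hr at 37 C, 5% CO2. Fluorescence read at Ex/Em 405/460 nm, expressed as triamterene-equivalent signal.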

A short description of assay [8]: qHTS assay to identify small molecule antagonists of the glucocorticoid receptor (GR) signaling pathway - cell viability counter screen (AID 720693). Further: nearly all actives have a fitted effect of over 55% in size.
Assay [9] in a line: qHTS assay for identifying genotoxic compounds that show differential cytotoxicity against isogenic chicken DT40 cell lines with known DNA damage response pathways - wild type cell line (AID 743012). Further: nearly all actives have a fitted effect of over 60% in size. A digest of the protocol: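 Cytotoxicity in repair-proficient parental chicken DT40 cells serves as the comparator for Rad54/Ku70- and Rev3-deficient lines. Cells were exposed to compounds for 40 h at 37 C/5% CO2, and ATP-based luminescence (CellTiter-Glo) measured viability.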

Assay [10] can be described thus: qHTS assay for identifying genotoxic compounds that show differential cytotoxicity against isogenic chicken DT40 cell lines with known DNA damage response pathways - Rev3 mutant cell line (AID 743014). Further: nearly all actives have a fitted effect of over 55% in size. Further: potency means the concentration at half of the fitted maximal effect.
Assay [11] in a line: qHTS assay for identifying genotoxic compounds that show differential cytotoxicity against isogenic chicken DT40 cell lines with known DNA damage response pathways - Rad54/Ku70 mutant cell line (AID 743015). Further: nearly all actives have a fitted effect of over 60% in size. Further: potency means the concentration at half of the fitted maximal effect.
Assay [12] is described as follows: qHTS assay to identify small molecule antagonists of the androgen receptor (AR) signaling pathway - cell viability counter screen (AID 743033; further: nearly all actives have a fitted effect of over 45% in size).
Assay [13] concerns the target Androgen receptor (Homo sapiens) (UniProt P10275). Kind of assay: qHTS assay to identify small molecule antagonists of the androgen receptor (AR) signaling pathway (AID 743035; active means well fitted inhibition curve with a large enough effect in the signal ratio in the repeat runs, not every such curve was filed as active; the % refers to the signal ratio). A digest of the protocol: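 Steps: seed AR-UAS-bla GripTite HEK293 cells, incubate 4 h at 37C; pin in test compound, then add agonist R1881; incubate 16 h at 37C; add LiveBLAzer B/G FRET substrate, 2 h at room temperature; read fluorescence.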

Assay [14] has the same target. Kind of assay: qHTS assay to identify small molecule agonists of the androgen receptor (AR) signaling pathway (AID 743036; active means well fitted activation curve with a large enough effect in the signal ratio in the repeat runs, with a control signal flat, not every such curve was filed as active; the % refers to the signal ratio; further: potency means the concentration at half of the fitted maximal effect). The gist of the method:
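Reporter line: GeneBLAzer AR-UAS-bla-GripTite (HEK293). Steps: plate cells, 4 h rest, add compounds, 16 h at 37C, add LiveBLAzer B/G substrate, 2 h at RT, read fluorescence.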

Assay [15] is described as follows: qHTS assay to identify small molecule antagonists of the androgen receptor (AR) signaling pathway using the MDA cell line - cell viability counter screen (AID 743041; further: nearly all actives have a fitted effect of over 45% in size). The gist of the method: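 In this qHTS counter assay, fluorescence intensity after CellTiter-Fluor addition indicated viability of MDA-kb2 AR-luc cells given compounds and R1881 for 16 h at 37C.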

Assay [16] concerns the target Androgen receptor (Homo sapiens) (UniProt P10275). Kind of assay: qHTS assay to identify small molecule antagonists of the androgen receptor (AR) signaling pathway using the MDA cell line (AID 743042; further: nearly all actives have a fitted effect of over 55% in size). A digest of the protocol: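 MDA-kb2 cells (human breast carcinoma, stably carrying an MMTV-luciferase reporter responsive to AR and GR) were plated at 3,000 cells/well and preincubated 5 hr at 37C, then given compound plus R1881 agonist for 16 h. ONE-Glo luminescence was read.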

Assay [17] has as its target Glucocorticoid receptor (Homo sapiens) (UniProt P04150). Kind of assay: qHTS assay to identify small molecule agonists of the glucocorticoid receptor (GR) signaling pathway (AID 720691; active means well fitted activation curve with a large enough effect in the signal ratio in the repeat runs, not every such curve was filed as active; the % refers to the signal ratio). The gist of the method: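 Steps: seed GR-bla HeLa cells, incubate 4 h at 37 C/5% CO2; pin-transfer DMSO-dissolved compounds; incubate 18 h at 37 C; add LiveBLAzer B/G FRET substrate; after 2 h at room temperature, measure fluorescence.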

Assay [18] has the same target. Kind of assay: qHTS assay to identify small molecule antagonists of the glucocorticoid receptor (GR) signaling pathway (AID 720692; active means well fitted inhibition curve with a large enough effect in the signal ratio in the repeat runs, not every such curve was filed as active; the % refers to the signal ratio; further: potency means the concentration at half of the fitted maximal effect). The gist of the method:
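Antagonism was scored as loss of dexamethasone-driven (5 nM final) reporter signal in HeLa cells bearing a glucocorticoid response element–beta-lactamase construct, after 18 h compound exposure at 37 C and 2 h FRET substrate loading.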

Assay [19] in a line: qHTS assay to test for compound auto fluorescence at 460 nm (blue) in HEK293 cell free culture (AID 720681). A digest of the protocol: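 Test compounds were pinned into cell-free culture medium (DMEM with 10% FBS) and fluorescence was read directly at Ex/Em 405/460 nm. Signals were expressed as fluorescence equivalents of triamterene, with DMSO vehicle as control.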

Glucocorticoid receptor (Homo sapiens), sequence (P04150 whole entry, looked up): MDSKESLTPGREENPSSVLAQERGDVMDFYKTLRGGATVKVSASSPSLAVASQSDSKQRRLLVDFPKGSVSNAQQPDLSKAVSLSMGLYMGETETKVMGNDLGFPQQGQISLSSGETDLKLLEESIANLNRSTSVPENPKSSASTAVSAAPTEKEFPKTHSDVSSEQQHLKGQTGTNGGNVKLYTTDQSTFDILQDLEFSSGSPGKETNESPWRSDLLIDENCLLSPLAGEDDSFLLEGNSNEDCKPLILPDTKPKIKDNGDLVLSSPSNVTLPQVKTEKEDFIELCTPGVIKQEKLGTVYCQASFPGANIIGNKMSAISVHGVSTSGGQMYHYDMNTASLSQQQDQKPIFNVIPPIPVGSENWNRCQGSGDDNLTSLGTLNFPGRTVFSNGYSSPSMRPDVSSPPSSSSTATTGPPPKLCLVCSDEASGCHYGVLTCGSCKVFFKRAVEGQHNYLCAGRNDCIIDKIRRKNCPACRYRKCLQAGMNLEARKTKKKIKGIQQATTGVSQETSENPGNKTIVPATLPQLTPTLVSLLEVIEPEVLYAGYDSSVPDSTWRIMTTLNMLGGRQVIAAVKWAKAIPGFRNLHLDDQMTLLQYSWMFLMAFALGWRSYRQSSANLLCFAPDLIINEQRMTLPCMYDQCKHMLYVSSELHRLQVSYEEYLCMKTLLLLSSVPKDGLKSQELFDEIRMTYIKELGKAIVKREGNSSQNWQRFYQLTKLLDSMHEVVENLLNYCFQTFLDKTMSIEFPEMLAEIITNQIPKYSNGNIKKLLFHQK
Androgen receptor (Homo sapiens), sequence (P10275 whole entry, looked up): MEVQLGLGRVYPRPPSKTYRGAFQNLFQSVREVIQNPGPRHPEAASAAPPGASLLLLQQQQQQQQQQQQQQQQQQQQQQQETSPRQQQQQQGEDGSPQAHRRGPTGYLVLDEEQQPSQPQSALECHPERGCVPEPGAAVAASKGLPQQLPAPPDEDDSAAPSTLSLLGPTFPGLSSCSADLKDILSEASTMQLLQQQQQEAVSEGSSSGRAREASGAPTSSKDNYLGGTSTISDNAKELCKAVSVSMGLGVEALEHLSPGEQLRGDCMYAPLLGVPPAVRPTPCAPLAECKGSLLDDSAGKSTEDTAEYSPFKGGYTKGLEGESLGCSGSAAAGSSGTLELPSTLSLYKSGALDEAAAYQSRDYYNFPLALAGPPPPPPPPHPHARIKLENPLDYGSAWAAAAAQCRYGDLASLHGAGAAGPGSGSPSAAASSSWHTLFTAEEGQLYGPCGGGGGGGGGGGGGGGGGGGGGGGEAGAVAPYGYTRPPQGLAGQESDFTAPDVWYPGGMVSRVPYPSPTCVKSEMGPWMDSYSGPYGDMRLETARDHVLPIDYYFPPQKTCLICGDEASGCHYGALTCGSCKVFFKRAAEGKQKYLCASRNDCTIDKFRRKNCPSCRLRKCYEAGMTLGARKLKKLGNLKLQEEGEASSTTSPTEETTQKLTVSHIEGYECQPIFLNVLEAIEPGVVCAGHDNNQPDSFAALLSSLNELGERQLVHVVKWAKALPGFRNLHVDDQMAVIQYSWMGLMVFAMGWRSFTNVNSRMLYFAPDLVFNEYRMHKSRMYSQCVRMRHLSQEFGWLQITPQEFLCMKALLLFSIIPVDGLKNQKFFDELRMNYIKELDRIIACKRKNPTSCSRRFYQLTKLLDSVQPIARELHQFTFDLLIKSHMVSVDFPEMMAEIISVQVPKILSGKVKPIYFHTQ

As to `c1ccsc1`, the Potency result in assay [1], in [2], in assay [3], in [4], in assay [5] and in assay [6] was “inactive” in each case. The Potency entry in assay [7], in [8], in assay [9], in [10], in assay [11] and in [12] was “inactive” throughout. The Potency entry in assay [13], in assay [15] and in [16] was “inactive” in each case. Further, in assay [14], the Potency is 5.9 µM (active).

For `C=C(C)C(=O)OCCCCCCCCCC`, the Potency entry in [1], in assay [2], in assay [3], in assay [4], in [5] and in [6] was “inactive” in each case. Moreover, the Potency entry in assay [7], in assay [17], in assay [8], in assay [9], in assay [10] and in assay [11] was “inactive” throughout. Besides, in assay [15], the Potency result was “inactive”.

As to `CCCCC/C=C\C/C=C\CCCCCCCC(=O)O`, the Potency result in [1], in assay [2], in assay [3], in [4], in assay [5] and in assay [6] was “inactive” each time. Moreover, the Potency entry in assay [8], in assay [9], in assay [10] and in assay [12] was “inactive” in each case. Also, the Potency entry in [11] is “inactive and 54.5 µM (active)”.

Regarding `CCCC1CCC(=O)CC1`, the Potency entry in assay [1], in assay [2], in assay [3], in [4], in assay [5] and in [6] was “inactive” throughout. The Potency result in [17], in assay [18], in assay [8], in [9], in [11] and in assay [12] was “inactive” in each case. Besides, in assay [15], the Potency result is “inactive”.

Turning to `CCCCOC(=O)CO`, the Potency result in assay [19], in [2], in [3], in assay [4], in assay [5] and in assay [6] was “inactive” each time. In addition, the Potency result in [7], in assay [17], in assay [18], in [8], in [9] and in assay [11] was “inactive” in each case. Further, the Potency result in [12] was “inactive”.

As for `CCCC[P+](C)(CCCC)CCCC`, the Potency entry in [1], in assay [2], in assay [3], in assay [4], in assay [5] and in assay [6] was “inactive” in each case. The Potency result in assay [17], in [8] and in [12] was “inactive” each time.

On to `CC1(C)CCC[C@]2(C)[C@H]3CCO[C@]3(C)CC[C@@H]12`, for which the Potency result in assay [1], in assay [3], in [4], in [5], in [6] and in assay [7] was “inactive” each time. Moreover, the Potency result in assay [17], in [8], in [9], in assay [10], in [11] and in assay [12] was “inactive” each time. Besides, the Potency result in assay [15] is “inactive”.

With `C#C[C@]1(OC(C)=O)CC[C@H]2[C@@H]3CCC4=C[C@@H](OC(C)=O)CC[C@@H]4[C@H]3CC[C@@]21C`, the Potency result in [1], in assay [2], in [3], in assay [4], in assay [5] and in assay [6] was “inactive” in each case. In addition, the Potency result in assay [7], in assay [17], in assay [8] and in assay [12] was “inactive” in each case. In addition, the Potency was 9.52 µM (active) in [18]; 10.6 µM (active) and 16.8 µM (active) in assay [10]; 10.6 µM (active) and 11.9 µM (active) in assay [11].

Regarding `O=C(/C=C/c1ccc(O)c(O)c1)O[C@@H](C(=O)O)[C@@H](OC(=O)/C=C/c1ccc(O)c(O)c1)C(=O)O`, the Potency entry in assay [1], in [3], in assay [4], in assay [5], in assay [6] and in assay [7] was “inactive” each time. Further, the Potency entry in assay [17], in assay [18], in assay [8], in assay [9], in assay [10] and in assay [12] was “inactive” throughout.

For the origin of these results see PubChem BioAssay (Tox21).
